# Assay results taken from PubChem BioAssay AID686979 (National Center for Advancing Translational Sciences (NCATS), 2013).
# Out of some 420,000 compounds screened, about 50,000 (12%) were called active. Not shown: some 26% with an inconclusive outcome. The sample holds actives, similar compounds and a random draw of the others, so the mix is not that of the screen. Calls come from the whole dose curve; as a rule, active = well fitted inhibition curve with a large enough effect; inconclusive = small, poorly fitted or top-dose-only effect; inactive = flat fitted curve, though single readings scatter.
# Assay: qHTS for Inhibitors of human tyrosyl-DNA phosphodiesterase 1 (TDP1): qHTS in cells in presence of CPT; note: nearly all actives have a fitted effect of over 55% in size
# Conditions: chicken DT40 Tdp1-/-;hTDP1 cells + 20 nM CPT, ATP luminescence, 48 h; series mostly up to 46.2 µM; activity change, negative = growth inhibition: at the top concentration
# In short: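 Chicken DT40 Tdp1-/- cells stably complemented with human TDP1 were seeded at 400 cells/well in medium containing 20 nM camptothecin, exposed to pin-transferred compounds, and grown at 37 °C for at least 48 hr. Viability was read as ATP luminescence.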
# % is set by controls: 0 for no effect and ±100 for the full control effect; potency is the fitted concentration of half-maximal effect.
SMILES,"activity change, negative = growth inhibition",Potency
CCSc1sc(CC)cc1C=O,-12.7% (inactive),–
COc1cccc(CNCCc2c[nH]c3ccccc23)c1OCc1ccccc1F,–,10.3 µM (active)
COc1cc(OC)cc(C(=O)Nc2ccc3nc(Nc4cccc(C(F)(F)F)c4)cc(C)c3c2)c1,–,9.2 µM (active)
CCn1ccnc1CN(C)C(=O)c1cc(COc2ccc(-n3cncn3)cc2)on1,-21.3% (inactive),–
Cc1cc(C)n2nc(C(=O)Nc3cccc(S(=O)(=O)N4CCOCC4)c3)nc2n1,-1.26% (inactive),–
COc1ccc(NC(=O)NCCN2CCN(c3ccc(C)cc3)CC2)c(Cl)c1,-18.8% (inactive),–
CC(C)(C)CC(=O)Nc1nnc(SCC(=O)NCc2cccs2)s1,-18.8% (inactive),–
CN(CC(=O)O)C(=O)c1ccccc1,1.89% (inactive),–
COc1ccc(C(N)c2csc(NC(=O)Nc3cccc(C(F)(F)F)c3)n2)cc1 (stereo not given),–,18.4 µM (active)
COC(=O)Cn1nc(-c2ccccc2)c2cc(Cl)ccc21,-2.26% (inactive),–
CCOC(=O)NN1C(=O)c2ccccc2NC1c1cccc(O)c1 (stereo not given),7.21% (inactive),–
COc1ccc(CN2C(=O)CC(Cc3ccc(C)cc3)C2=O)cc1OC (stereo not given),-28.9% (inactive),–
CC(OC(=O)CN1C(=O)COc2ccccc21)C(=O)NCc1ccc(F)cc1 (stereo not given),-15.2% (inactive),–
Cc1ccc2cc(C)c(N3CCN(c4ccc(F)cc4)CC3)nc2c1,-3.93% (inactive),–
COc1ccc(N2CCN(Cc3nnc(-c4ccccc4)o3)CC2)cc1,-12.2% (inactive),–
Brc1ccc(-c2n(-c3ccccn3)c3ccccc3[n+]2-c2ccccn2)cc1,–,18.4 µM (active)
CC(=O)Nc1ccc(NC(=O)CSc2nnc(COc3ccccc3C)n2CC2CCCO2)cc1 (stereo not given),-5.96% (inactive),–
O=C(COc1ccccc1)N1CCc2ccccc2C1,-6.77% (inactive),–
CCOCCCNC(=O)c1ccc(CS(=O)(=O)c2cccc(C(F)(F)F)c2)o1,-0.971% (inactive),–
O=C(NN1C(=O)C2CCCCC2C1=O)c1ccco1 (stereo not given),4.06% (inactive),–
Cc1[nH]n(-c2ccccc2)c(=O)c1CCOC(=O)c1ccc(C(F)(F)F)cc1,4.03% (inactive),–
c1ccc(-n2nnnc2NC2CCCCCC2)cc1,-24.8% (inactive),–
O=C(O)C(F)(F)C(NCc1ccccc1)c1ccccc1 (stereo not given),-10.3% (inactive),–
COC(=O)c1cc(CNC(=O)CC(C)c2ccccc2)ccc1OC (stereo not given),9.19% (inactive),–
CCOC(=O)c1ccc(NC(=O)Cn2cc(S(=O)(=O)Cc3ccccc3F)c3ccccc32)cc1,-26.9% (inactive),–

SMILES,"activity change, negative = growth inhibition",Potency
O=S(=O)(NCCc1ccccn1)c1cc(Cl)cc(Cl)c1O,0.802% (inactive),–
CC(=O)Nc1ccc(N2C(=O)CC(Sc3nccc(C)n3)C2=O)cc1 (stereo not given),–,inactive
CCOc1ccc(C(=O)CCN2CCOCC2)cc1,–,3.26 µM (active)
COC(=O)c1ccc(CN2C(=O)C(Cc3ccccc3)ON=C2c2ncccc2C)o1 (stereo not given),-16.6% (inactive),–
CC(=O)Nc1ccc(NC(=O)C(C)n2c3ccccc3c3nc(=O)cc(C)n32)cc1 (stereo not given),-1.13% (inactive),–
CC(=O)Nc1ccc(S(=O)(=O)N2CCN(S(=O)(=O)c3cccs3)CC2)cc1,4.79% (inactive),–
O=c1c2c3c(sc2n(CCN2CCCC2)c(=O)n1Cc1ccccc1)CCCCC3,–,13 µM (active)
O=C(CN1CCN(Cc2ccccc2)CC1)Nc1ccc(F)c(F)c1,-6.89% (inactive),–
COc1ccc(CC(=O)N[C@@H]2c3cc(OC)c(OC)cc3C[C@H]2OCc2ccccc2)cc1,-27% (inactive),–
Cc1nn(C(=O)c2ccoc2C)c(N)c1-c1ccccc1,-9.59% (inactive),–
O=C1CC(C(=O)O)NC(=S)N1 (stereo not given),31.6% (inactive),–
CCc1ccc(NC(=O)CS(=O)CC(=O)N2CCN(c3ccccc3F)CC2)cc1 (stereo not given),3.72% (inactive),–
COc1cccc(/C=C/c2ccc3ccccc3n2)c1OC(C)=O,-23.5% (inactive),–
O=C(NCc1nnnn1-c1ccc(Cl)cc1)c1ccc([N+](=O)[O-])o1,–,18.4 µM (active)
CCOc1cc(C2C(C(=O)c3ccco3)=C(O)C(=O)N2Cc2ccccc2)ccc1O (stereo not given),4.89% (inactive),–
CC(C)(C)OC(=O)NCCCCCC(=O)N/N=C/c1coc2ccccc2c1=O,-26.3% (inactive),–
COc1ccc(OCCCn2cccc2/C=C2/C(=N)N3OC(C)=CC3=NC2=O)cc1,–,18.4 µM (active)
CCN1CCN(C(=O)CN(C)S(=O)(=O)c2ccc3ccccc3c2)CC1,-28.4% (inactive),–
CCOC(=O)C1CCN(C(=O)Cn2nc(C)c3c(C)n(-c4ccccc4)nc3c2=O)CC1,-18% (inactive),–
CCOC(=O)C1CCCN(C(=O)c2ccc(N(C)C)cc2)CC1 (stereo not given),-17.9% (inactive),–
CCOC(=O)c1cc(-c2nnc(-c3cc(OC)c(OC)c(OC)c3)o2)c(C)nc1C,–,16.4 µM (active)
CC(CC(=O)O)C(=O)c1ccc(Cl)c([N+](=O)[O-])c1 (stereo not given),-1.52% (inactive),–
CCCS(=O)(=O)c1ncc(Cl)c(C(=O)Nc2scc(-c3ccccc3)c2C(=O)OCC)n1,–,2.31 µM (active)
Cc1c(C(=O)NCCN2C(=O)S/C(=C\c3cccs3)C2=O)cccc1[N+](=O)[O-],-19.9% (inactive),–
N#CCCC(C#N)(c1cccnc1)N1CCOCC1 (stereo not given),2.23% (inactive),–
